Assay outcomes (PubChem BioAssay)
Shiga toxin inh – blocks Shiga toxin action in Vero cells | Vero cells, Shiga toxin protein synthesis inhibition reporter | inhibition, % at 38.7 µM | hit rate 9.2% among 290,000; in the data active = inhibition mostly above about 28%, no sharp cut-off; inactive = mostly below about 43%; also: 0% is about no effect
Lassa entry inh – Lassa virus entry inhibition; Lassa virus pseudotype entry inhibition, cell reporter; Potency, µM (series often up to 37.9 µM), for inactives: at the highest dose activity change, negative = inhibition, hits mostly inhibitors; hit rate 1.2% among 300,000; calls by dose curve; tested in HEK293 cells; also: potency is read from the fitted curve at half-maximal effect; % is scaled to controls: 0 for no effect and ±100 for the full control effect; nearly all actives have a fitted effect of over 50% in size
Marburg entry inh – Marburg virus entry inhibition | Marburg virus pseudotyped entry inhibition, cell reporter | Potency, µM (titrated, usually from 37.8 µM), inactives show top-dose activity change, negative = inhibition, most hits filed as inhibitors | hit rate 1.8% among 300,000 | AID 540276; calls by dose curve; tested in HEK293 cells; also: potency is read from the fitted curve at half-maximal effect; % is scaled to controls: 0 for no effect and ±100 for the full control effect
Cycloheximide cs – counter-screen for Shiga toxin inhibitors: cycloheximide protein synthesis inhibition. max response, %. AID 2314. hit rate 12% among 300,000. cell reporter, cycloheximide protein synthesis inhibition counterscreen; in the data active = max response mostly above about 13%, no sharp cut-off; inactive = mostly below about 14%; also: read at 38.3 µM for the half of the compounds with a filed dose; 0% is about no effect
The depositor's hits bear a star; ? = inconclusive; . = no result given; + = active, no number; [ ] = dose if it differs, or a comment. Rows were chosen to be rich in hits. Some 12% of all compounds tested hit in one or more screens of this group.

SMILES | Shiga toxin inh | Lassa entry inh | Marburg entry inh | Cycloheximide cs
N#CC(c1ccccc1)N(CCCCl)C(=O)c1ccccc1 (stereo not given) | 5 | . | -1% | -2
CCOc1ccccc1C(C(=O)NC1CCCC1)N(Cc1ccco1)C(=O)CNC(=O)c1ccco1 (stereo not given) | 13 | 4% | 11% | 12*
CC(C(=O)Nc1ccc2c(c1)OCCO2)N1Cc2ccccc2C1=O (stereo not given) | 31 | 11%[46.1 µM] | -4%[46.1 µM] | 21*
CCOC(=O)c1c(-c2ccc(C)cc2)csc1NC(=O)CCSc1nnc2ccccn12 | -3 | ? | ? | -1
CSc1sccc1/C=N/NC(=O)c1ccncc1 | + | -2% | 24% | 17
O=C(COC(=O)C1=Cc2ccccc2OC1)NC1CCCC1 | 5 | -2% | 2% | 17*
CNC(=S)N1CCN(c2nc(-c3cccc(OC)c3)cs2)CC1 | 1 | . | . | 9.9*
COc1ccc(C(=O)c2sc3nc(-c4ccccc4)ccc3c2N)cc1 | 27 | ? | -23% | 2
CCSc1nnc(NC(=O)C2CC2c2ccccc2)s1 (stereo not given) | 8 | -3% | ? | -1
CCNc1c(NC(=O)c2cc(OCC)c(OCC)c(OCC)c2)c(=O)oc2ccccc12 | . | -10%[46.1 µM] | 2%[46.1 µM] | .
Cc1ccc(C(=O)Nc2cccc(NC(=O)c3ccc(C)c([N+](=O)[O-])c3)n2)cc1[N+](=O)[O-] | 7 | ? | ? | 0
CCN(CC)c1ccc(/C=N/NC(=S)NCc2ccccc2)cc1 | -9 | ? | ? | -5
Cc1ccc(C(=O)O)cc1-n1c(C)ccc1-c1ccccc1 | . | -2%[46.1 µM] | . | .
CCc1ccc(CNC(=O)Cn2nc(-c3ccc(Cl)cc3)ccc2=O)cc1 | . | -5%[46.1 µM] | . | .
CC(C)(C)NC(=S)N/N=C\c1ccc(-c2ccc([N+](=O)[O-])cc2)o1 | 73* | -22% | -5%[46.1 µM] | 37*
O=C(Nc1nnc(Cc2ccccc2)s1)C1CCC1 | 20 | . | . | 0
CC(C)(C)NC(=O)c1ccc2nccnc2c1 | 13 | -9% | 7% | 9
CC(C)[C@@H](CO)NC(=O)c1ccc2c3n(nc2c1)-c1ccccc1CO3 | 50* | . | . | 37*
CN(C)c1ccc(C(=O)OCc2ccc(Br)cc2)cc1 | 67* | ? | ? | 16
O=C(Nc1cccc(C(F)(F)F)c1)C12CC3CC(CC(C3)C1)C2 | 14 | 1% | 9% | 1
Cc1cc(NC(=O)c2cc(-c3ccccc3)on2)no1 | -11 | 20% | ? | -4
O=c1[nH]c(-c2ccccc2)nnc1-c1ccccc1 | 25 | -20% | -1% | 18*
C=C(C)C1Cc2cc3ccc(=O)oc3cc2O1 (stereo not given) | 27 | 13% | 2% | 16*
N#CCCN(C(=O)COC(=O)C1=NNC(=O)CC1)c1ccccc1 | . | 8% | -11%[46.1 µM] | .
Cc1cccc(C(=O)N2CCCC(N3CCN(Cc4ccc5c(c4)OCO5)CC3)C2)n1 (stereo not given) | 35 | . | . | 25*
SMILES | Shiga toxin inh | Lassa entry inh | Marburg entry inh | Cycloheximide cs
O=C(CSc1n[nH]c(-c2ccco2)n1)Nc1ccccc1 | . | -18% | -1% | .
Cc1c(C(=O)OC(C)C)[nH]c2c1C(=O)CC(C)(C)C2 | -2 | 3% | -26% | 11*
CSc1nc2ccc(NC(=O)c3cc4ccccc4o3)cc2s1 | 70* | ? | ? | 30*
O=C(Nc1ccccc1)Nc1cccc(-c2nnco2)c1 | 48* | . | . | 20*
CCOc1ccc(Br)cc1C(=O)N/N=C/c1ccccn1 | -10 | 6%[46.1 µM] | ? | -3
Cc1cc(=O)oc2c(C)c(OCC(=O)Nc3cccnc3)ccc12 | 41* | . | . | 31*
O=C(CCl)Nc1cccc(S(=O)(=O)N2CCCCCC2)c1 | -6 | 7.9µM* | ? | 9
C=CCNC(=S)NNc1nc2sc3c(c2c(=O)[nH]1)CC(C)(C)OC3 | -7 | ? | ? | 1
NC(=O)C1CC(=O)N(c2ccc(OCc3ccc([N+](=O)[O-])cc3)cc2)C1 (stereo not given) | . | ? | 7% | 26*
Cc1cc(NS(=O)(=O)c2ccc(NC(=O)COc3c(C)ccc(C)c3C)cc2)nc(C)n1 | . | 23%[46.1 µM] | 8%[46.1 µM] | .
Cc1ccccc1CN1C(=O)c2ccccc2Sc2ccc(C(=O)NC3CCCC3)cc21 | . | -23%[46.1 µM] | . | .
CC1(C)CC(C(CCN(Cc2ccccc2)C(=O)c2ccco2)c2ccc(F)cc2)CCO1 (stereo not given) | -8 | ? | ? | 15
OC(COc1ccc2ccccc2c1)CN1CCCC1 (stereo not given) | 37 | 5% | ? | 18*
O=C(CSc1nnc(C2CCCCC2)o1)Nc1ccccc1Cl | 71* | ? | -29%[46.1 µM] | 15
COc1ccc(NC(=O)Cc2ccccc2)cc1 | 38* | ? | ? | 30*
CC(Sc1nnc(-c2ccncc2)n1C)C(=O)NCC1CCCO1 (stereo not given) | . | -2% | -10%[46.1 µM] | .
Cc1nc(C)c(-c2csc(Nc3ccc(F)cc3)n2)s1 | 64* | ? | ? | 33*
Cc1ccc(C(=O)c2cn(Cc3ccccc3)c3nc(C)ccc3c2=O)cc1 | . | 23%[46.1 µM] | ? | .
CCc1ccc(Nc2nnc(SCC(=O)Nc3sccc3C(N)=O)s2)cc1 | 62* | ? | ? | 32*
COc1ccc(-c2c3c(=O)n(C)c(=O)n(C)c3cn2-c2cc(OC)ccc2OC)cc1 | -12 | ? | 13µM* | 14
CC(=O)Nc1ccc(NC(=O)c2c(C)c(-c3ccccc3)nc3ccccc23)cc1 | . | -5% | -2% | .
O=C(Cn1c(=O)n(Cc2ccco2)c(=O)c2ccccc21)Nc1cccc(Cl)c1 | 31* | . | . | 23*
FC(F)Oc1ccc(N=C2SCC3CCCCN23)cc1 (stereo not given) | 131* | ? | -5%[46.1 µM] | 53*
CC1(C)C2CCC(C2)C1C/C=N/NC(N)=S (stereo not given) | 8 | 1% | ? | -3
Cc1ccc(-n2nnnc2SCC(=O)NC2CC2)cc1C | 35 | . | . | 8
SMILES | Shiga toxin inh | Lassa entry inh | Marburg entry inh | Cycloheximide cs
COc1ccccc1Cn1nc(C(=O)O)c2ccccc2c1=O | 43* | . | ? | 20*
O=S(=O)(Cc1ccccc1)N1CCc2ccccc21 | 34* | . | 0% | 13*
COC(=O)C(=Nc1ccccc1)/C(C(=O)C(=O)N(C)c1ccccc1)=C(\O)c1ccccc1 | 119* | 27%[46.1 µM] | ? | 44*
O=C1COc2cc(S(=O)(=O)CCC(=O)N3CCN(c4ccccc4)CC3)c(Cl)cc2N1 | . | -18%[46.1 µM] | . | .
CSc1ccc(CNC(=O)C2CCN(c3nnc(-n4cccc4CNc4ccc(C)cc4)s3)CC2)cc1 | . | . | -8%[46.1 µM] | .
Cc1cccc2cc(-c3nc4c(C)cccn4c3NCc3ccco3)c(=O)[nH]c12 | -11 | -11% | -22% | -3
O=C(Nc1ccc2nc(SCC(=O)N3CCOCC3)sc2c1)c1cccc(Cl)c1 | . | -32%[46.1 µM] | 3%[46.1 µM] | .
O=C(Cc1ccccc1)Nc1ccc2c(c1)CCC2 | 105* | ? | -24%[46.1 µM] | 39*
O=C(COC(=O)C1CCC1)NCc1ccc(F)cc1 | . | 2% | 3% | .
CC(=O)c1sc2nsc(SCCN3CCOCC3)c2c1N | 28* | 16% | -11%[14.2 µM] | 22
O=C(c1ccco1)N1CCN(c2c([N+](=O)[O-])nn(-c3ccc(Cl)cc3)[n+]2[O-])CC1 | -9 | 1%[46.1 µM] | 4%[46.1 µM] | 9
